Holding throughout (test): NCI-60 one-dose screen, 48 h (100 = growth as untreated, 0 = no growth, -100 = all killed)
In one assay the test system is NCI-H23 lung. Conditions: 10 µM unless noted.
Another assay relates to NCI-H226 lung. The note with it: 10 µM unless noted.
For a further assay, the system named is NCI-H322M lung. Conditions: 10 µM unless noted.
Another assay concerns NCI-H460 lung. Conditions: 10 µM unless noted.
The next assay has as its system HOP-92 NSCLC. Conditions: 10 µM.
A further assay concerns NCI-H522 lung. The note with it: 10 µM.
Another assay has as its system A549/ATCC NSCLC. The note with it: 10 µM unless noted.
The subject of a further assay is 786-0 renal. The note with it: 10 µM unless noted.
The test system of the next assay is COLO 205 colon. The note with it: 10 µM unless noted.
The subject of a further assay is DU-145 prostate. The note with it: 10 µM unless noted.
In the next assay the test system is K-562 leukemia. Conditions: 10 µM unless noted.
In the next assay the test system is MALME-3M melanoma. The note with it: 10 µM unless noted.
For another assay, the system named is MDA-MB-231 breast. Conditions: 10 µM unless noted.
For the next assay, the system named is RXF 393 renal. The note with it: 10 µM unless noted.
For a further assay, the system named is SF-268 CNS. Conditions: 10 µM unless noted.
A further assay has as its system SF-295 CNS. Conditions: 10 µM unless noted.
In the next assay the test system is SF-539 CNS. Conditions: 10 µM unless noted.
A further assay relates to UACC-257 melanoma. Conditions: 10 µM unless noted.
In a further assay the test system is M14 melanoma. Conditions: 10 µM unless noted.

This is part of a sample that, as a whole, favours compounds with a hit. Of some 83,000 tested, about 20% had one in any assay.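 Percent growth is the endpoint: 0 to 100 indicates growth inhibition (40 means 60% inhibition), 0 means no net growth, and negative values indicate cell death.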 Unmarked numbers belong to inactive results. Calls of active or inactive are those of the source. Rule for the calls: active = growth percent below 10; inactive = the rest.

Drawing on PubChem BioAssay (NCI), this text covers growth for seven compounds.

Take `NNC(=O)CNc1ccc2ccccc2c1`: the growth in the assay with NCI-H23 lung is 101%; with NCI-H226 lung it was 109%; in the assay on NCI-H322M lung, 115%; with NCI-H460 lung it was 113%; in the assay on HOP-92 NSCLC, 70.4%; in the assay on NCI-H522 lung, 98.5%. The growth in the assay with A549/ATCC NSCLC was 115%; in the assay on 786-0 renal it was 105%; in the assay with COLO 205 colon, 109%; with DU-145 prostate, 95.8%; in the assay on K-562 leukemia it was 86.8%; in the assay on MALME-3M melanoma it was 98.9%. The growth in the assay with MDA-MB-231 breast was 104%; with RXF 393 renal it was -7.3% (active); in the assay on SF-268 CNS, 120%; with SF-295 CNS it was 118%; in the assay with SF-539 CNS, 95.4%; with UACC-257 melanoma it was 105%. Moreover, the growth with M14 melanoma is -100% (active).
For the compound `C#CCCCCCCC[C@@H]1OC(=O)[C@H]([C@@H](C)CC)NC(=O)[C@@H]([C@@H](C)CC)NC(=O)CC(=O)[C@@H]1C`, the growth with NCI-H23 lung was 99.2%; in the assay with NCI-H226 lung, 86.1%; in the assay with NCI-H322M lung, 96.9%; in the assay on NCI-H460 lung, 102%; in the assay on HOP-92 NSCLC, 77.3%; in the assay on NCI-H522 lung, 90.7%. Also, the growth in the assay with A549/ATCC NSCLC is 107%; in the assay on 786-0 renal, 109%; with COLO 205 colon, 119%; in the assay on DU-145 prostate, 106%; in the assay with K-562 leukemia, 92.5%; in the assay on MALME-3M melanoma, 94.7%. The growth is 85.7% in the assay on MDA-MB-231 breast; 101% in the assay on RXF 393 renal; 94.8% in the assay with SF-268 CNS; 98.6% in the assay on SF-295 CNS; 96.2% in the assay on SF-539 CNS; 121% in the assay on UACC-257 melanoma. Moreover, the growth with M14 melanoma was 93.3%.
In the case of `CCCCCCCCC/C(=N\NC(=O)c1ccncc1)c1ccc(O)c(O)c1O`, the growth in the assay with NCI-H23 lung was 21.8%; in the assay with NCI-H226 lung, 34.4%; with NCI-H322M lung, 36.1%; with NCI-H460 lung it was 4.14% (active); in the assay with HOP-92 NSCLC it was 46.6%; with NCI-H522 lung, 36%. Further, the growth in the assay on A549/ATCC NSCLC was 13.5%; in the assay with 786-0 renal, 11.1%; with COLO 205 colon, 27.6%; in the assay with DU-145 prostate, 27.8%; with K-562 leukemia, 15.1%; with MALME-3M melanoma, 35.4%. The growth in the assay with MDA-MB-231 breast is 47.9%; with RXF 393 renal, 19.2%; in the assay with SF-268 CNS, 17.6%; in the assay with SF-295 CNS, 16.3%; in the assay on SF-539 CNS it was 7.62% (active); with UACC-257 melanoma, 8.98% (active). Besides, the growth in the assay with M14 melanoma was 8.78% (active).
For `COc1cccc2c1nc1cccc(OC)c1[n+]2[O-]`, the growth with NCI-H23 lung was 9.62% (active); in the assay on NCI-H226 lung, 71.2%; in the assay on NCI-H322M lung, 78.6%; in the assay with NCI-H460 lung it was 14.1%; in the assay with HOP-92 NSCLC, 31.4%; with NCI-H522 lung, 20.2%. In addition, the growth in the assay with A549/ATCC NSCLC is 36.8%; in the assay on 786-0 renal, 32.5%; with COLO 205 colon it was 77.9%; in the assay with DU-145 prostate, 13.8%; in the assay on K-562 leukemia it was 39.8%; in the assay with MALME-3M melanoma it was 16.4%. Further, the growth in the assay with MDA-MB-231 breast was 78.5%; in the assay with RXF 393 renal, -39.6% (active); in the assay on SF-268 CNS, 36.9%; with SF-295 CNS, 36.7%; in the assay with SF-539 CNS, 25.2%; in the assay on UACC-257 melanoma, 58.2%. Further, the growth in the assay on M14 melanoma was -3.49% (active).
On to `C/C(=N\Nc1ccc(Cl)cn1)c1ccccn1`, for which the growth with NCI-H23 lung was 11.6%; with NCI-H226 lung, -8.37% (active); in the assay on NCI-H322M lung, 9.31% (active); in the assay on NCI-H460 lung, 0.782% (active); with HOP-92 NSCLC it was 29%; in the assay on NCI-H522 lung, 6.6% (active). The growth is 6.73% (active) in the assay with A549/ATCC NSCLC; 8.74% (active) with 786-0 renal; 9.59% (active) in the assay with COLO 205 colon; 18.2% in the assay with DU-145 prostate; 5.63% (active) with K-562 leukemia; 2.78% (active) with MALME-3M melanoma. Besides, the growth with MDA-MB-231 breast is 31%; in the assay on RXF 393 renal it was 19.4%; with SF-268 CNS it was 11.9%; with SF-295 CNS, -1.75% (active); in the assay on SF-539 CNS it was -14% (active); in the assay with UACC-257 melanoma, -11.4% (active). In the assay on M14 melanoma, the growth was 2.33% (active).
As for `Nc1ccc(S(=O)(=O)Nc2cc(F)cc(F)c2)cc1`, the growth was 111% in the assay with NCI-H23 lung; 104% with NCI-H226 lung; 114% with NCI-H322M lung; 110% with NCI-H460 lung; 99.9% with HOP-92 NSCLC; 94.9% with NCI-H522 lung. For the same compound, the growth is 119% with A549/ATCC NSCLC; 99.7% in the assay on 786-0 renal; 112% with COLO 205 colon; 94.5% in the assay with DU-145 prostate; 71.9% in the assay with K-562 leukemia; 131% in the assay with MALME-3M melanoma. The growth is 90.9% in the assay with MDA-MB-231 breast; 20.1% in the assay with RXF 393 renal; 130% in the assay with SF-268 CNS; 103% with SF-295 CNS; 85.6% in the assay on SF-539 CNS; 95.5% in the assay with UACC-257 melanoma. For the same compound, the growth in the assay with M14 melanoma was 91.1%.
On to `COc1cccc2c1n([O-])c1cccc(OC)c1[n+]2=O`, for which the growth in the assay on NCI-H23 lung was 58.8%; in the assay on NCI-H226 lung, 97.8%; in the assay with NCI-H322M lung it was 107%; with NCI-H460 lung it was 47.8%; in the assay on HOP-92 NSCLC it was 94.3%; with NCI-H522 lung, 53.5%. In addition, the growth is 70.6% in the assay on A549/ATCC NSCLC; 84.2% in the assay on 786-0 renal; 97.6% in the assay with COLO 205 colon; 60.9% in the assay on DU-145 prostate; 37.6% in the assay on K-562 leukemia; 89.2% with MALME-3M melanoma. The growth in the assay on MDA-MB-231 breast is 95.7%; with RXF 393 renal, -35.3% (active); with SF-268 CNS, 62%; in the assay on SF-295 CNS, 120%; with SF-539 CNS it was 68.4%; in the assay with UACC-257 melanoma, 71%. The growth with M14 melanoma was 96%.
